Screening data deposited in PubChem BioAssay by National Center for Advancing Translational Sciences (NCATS).
KB-3-1 cytotox: KB-3-1 parental cell cytotoxicity. AID 1347075. KB-3-1 viability, CellTiter-Glo ATP luminescence, 72 h. Potency, µM (top dose mostly 46.1 µM), actives largely listed as cytotoxic. hit rate 1.4% among 400,000; also: potency is read from the fitted curve at half-maximal effect; % is scaled to controls: 0 for no effect and ±100 for the full control effect; nearly all actives have a fitted effect of over 60% in size
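Viability of parental KB-3-1 cells, measured by CellTiter-Glo luminescence, followed a 72 h incubation at 37 °C with pinned compounds in phenol-red-free DMEM containing 10% FBS.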
IL-1B inflam inh: inhibitors of inflammasome signaling (IL-1 beta secretion). THP-1 LPS/ATP IL-1B secretion, AlphaLISA, 16 h; active compounds read low. AID 743279. hit rate 4.7% among 360,000. activity change, % at 57.5 µM; in the data active = activity change below about -50%; inconclusive = mostly about -30% to -49%; also: % is scaled to controls: 0 for no effect and ±100 for the full control effect
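Secreted IL-1B measured by AlphaLISA bead assay after 16 h compound exposure of THP-1 cells; compounds (final up to 57.5 uM) added 1 h before LPS (250 ng/mL) and ATP (1.25 mM) stimulation; lower signal means less secretion.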
KB-V1 MDR tox: kills drug-selected multidrug resistant KB-V1 cells; hit rate 3.4% among 400,000; KB-V1 MDR cells viability, CellTiter-Glo, 72 h; AID 1347076; Potency, µM (top dose mostly 46.1 µM), hits mostly cytotoxic; also: potency is read from the fitted curve at half-maximal effect; % is scaled to controls: 0 for no effect and ±100 for the full control effect; nearly all actives have a fitted effect of over 60% in size
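Compound-treated KB-V1 multidrug-resistant cells, 72 h, 37 degrees C; viability by CellTiter-Glo. Fitted qHTS curves give the values.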
SW480 rereplic: DNA re-replication induction in SW480 cells. Potency, µM (titrated, usually from 46.1 µM), inactives show top-dose re-replication activation, hits mostly activators. SW480 DNA re-replication, Hoechst DNA content imaging, 48 h. hit rate 1.8% among 340,000; also: potency is read from the fitted curve at half-maximal effect; % of control where 0% means no effect; nearly all actives have a fitted effect of over 55% in size
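Per well, 250 cells were exposed to pinned compound for 48 hr. Nuclear DNA was visualised with Hoechst (40 min, 37 C) and total object intensity recorded by fluorescence scanning.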
MCF10A rerep: DNA re-replication induction in MCF 10a cells; MCF 10A DNA re-replication, Hoechst nuclear intensity, 48 h; Potency, µM (titrated, usually from 46.1 µM), without a hit: top-dose activity, positive = re-replication, actives largely listed as activators; hit rate 2.9% among 350,000; also: potency is read from the fitted curve at half-maximal effect; % of control where 0% means no effect; nearly all actives have a fitted effect of over 50% in size
* marks the source's active call; other numbers are inactive results. Only some compounds are listed: those with a hit (about 9.9% of all), similar ones and a draw of the others. Unless noted, calls follow the shape of the dose curve; as a rule, active = well fitted curve in the direction sought with a large enough effect; inconclusive = small, poorly fitted or top-dose-only effect, or another doubt; inactive = no such curve, though single readings can be large; an effect the other way counts as inactive or inconclusive.

What do the screens show for `CCOC(=O)C(=Cc1ccc(-n2cncn2)cc1)C(=O)OCC`?
KB-3-1 cytotox: inconclusive; IL-1B inflam inh: -99*; KB-V1 MDR tox: inactive; SW480 rereplic: 16µM*; MCF10A rerep: 4.6µM*

How did Cc1ccc(NC(=O)CCS(=O)(=O)c2cccc3nsnc23)c(C)c1 do in these assays?
KB-3-1 cytotox: inactive; KB-V1 MDR tox: inactive

How did Cc1ccc2nc(SCC(=O)OCc3ccccc3)nc(=O)n2c1 do in these assays?
KB-3-1 cytotox: inactive; IL-1B inflam inh: -56*; KB-V1 MDR tox: inactive; SW480 rereplic: 22%; MCF10A rerep: 6%

What do the screens show for `O=S(=O)(Nc1cccc(-c2cn3cccnc3n2)c1)c1ccc(Cl)cc1`?
KB-3-1 cytotox: inactive; IL-1B inflam inh: -70*; KB-V1 MDR tox: inconclusive; SW480 rereplic: 26%; MCF10A rerep: 18%

Results for CCOC(=O)Cn1cc(C#N)c2ccccc21 ?
KB-3-1 cytotox: inactive; IL-1B inflam inh: -8; KB-V1 MDR tox: inactive; SW480 rereplic: -12%; MCF10A rerep: -1%

What do the screens show for `CC(=O)NC(c1ccc(Cl)cc1Cl)c1ccc2cccnc2c1O` (stereo not drawn)?
KB-3-1 cytotox: inconclusive; IL-1B inflam inh: 154; KB-V1 MDR tox: inactive; SW480 rereplic: 11%; MCF10A rerep: inconclusive

What do the screens show for `COc1cc(C2c3cc4c(cc3OC(Nc3ccc(C(=O)O)cc3)C2C)OCO4)cc(OC)c1OC` (stereo not drawn)?
KB-3-1 cytotox: 0.18µM*; IL-1B inflam inh: -8; KB-V1 MDR tox: inactive; SW480 rereplic: 0.65µM*; MCF10A rerep: 1.3µM*

How did O=C(CCSc1ccccc1Cl)Nc1cccc([N+](=O)[O-])c1 do in these assays?
KB-3-1 cytotox: inactive; IL-1B inflam inh: -150*; KB-V1 MDR tox: inconclusive; SW480 rereplic: inconclusive; MCF10A rerep: inconclusive

Results for COc1ccc(C(C)=O)cc1COc1ccc(-n2cnnn2)cc1 ?
KB-3-1 cytotox: inactive; KB-V1 MDR tox: 21µM*; SW480 rereplic: -5%; MCF10A rerep: 7%

Results for F[B-](F)(F)c1cc2cc(Br)ccc2s1 ?
KB-3-1 cytotox: inactive; IL-1B inflam inh: -62*; KB-V1 MDR tox: inactive; SW480 rereplic: 17%; MCF10A rerep: -5%

What do the screens show for `O=S(=O)(Nc1ccc(-c2ccc3nncn3n2)cc1)c1cccc(F)c1`?
KB-3-1 cytotox: inactive; IL-1B inflam inh: 6; KB-V1 MDR tox: inactive; SW480 rereplic: -8%; MCF10A rerep: 15%

Results for CCn1c(CN2CCN(c3ccc(Cl)cc3)CC2)nc2ccccc21 ?
KB-3-1 cytotox: inconclusive; IL-1B inflam inh: -13; KB-V1 MDR tox: inconclusive; SW480 rereplic: -7%; MCF10A rerep: 12%

Results for COc1ccc(COCC(O)CN2CCC(CN3C(=O)c4cccc5cccc(c45)C3=O)CC2)cc1OC (stereo not drawn) ?
KB-3-1 cytotox: inactive; IL-1B inflam inh: -88*; KB-V1 MDR tox: inconclusive; SW480 rereplic: -695%; MCF10A rerep: -1%

How did CCOc1ccc(OCCSc2nc3ccccc3[nH]2)cc1 do in these assays?
KB-3-1 cytotox: inactive; IL-1B inflam inh: inconclusive; KB-V1 MDR tox: inconclusive; SW480 rereplic: 2%; MCF10A rerep: -10%

Results for CCCN1C=CC(=C2C(=O)c3ccccc3C2=O)C=C1 ?
KB-3-1 cytotox: inconclusive; IL-1B inflam inh: inconclusive; KB-V1 MDR tox: 2.9µM*; SW480 rereplic: -7%; MCF10A rerep: 15%

What do the screens show for `COc1ccc(C(=O)N2CCN(Cc3cc(=O)n4nc(-c5ccccc5C)sc4n3)CC2)cc1OC`?
KB-3-1 cytotox: inactive; KB-V1 MDR tox: inactive

What do the screens show for `COc1ccc(C(=O)N/N=C\c2ccc(OC)c(COc3ccccc3Br)c2)c(OC)c1`?
KB-3-1 cytotox: inconclusive; IL-1B inflam inh: -14; KB-V1 MDR tox: 16µM*; SW480 rereplic: 135%; MCF10A rerep: -28%

What do the screens show for `COc1ccc(C2(CNC(=O)c3cccs3)CCOCC2)cc1`?
KB-3-1 cytotox: inactive; IL-1B inflam inh: 25; KB-V1 MDR tox: inactive; SW480 rereplic: -7%; MCF10A rerep: -11%
